Compound activity: PubChem, National Center for Advancing Translational Sciences (NCATS)
The sample as a whole holds a higher share of hits than the screen did.
DT40 TDP1 no CPT: qHTS for Inhibitors of human tyrosyl-DNA phosphodiesterase 1 (TDP1): qHTS in cells in absence of CPT; AID 686978, 2013; Potency, µM (doses to about 46.2 µM), inactives show at the top dose activity change, negative = growth inhibition, usual class: inhibitors; DT40 Tdp1-/- hTDP1 cells, no CPT, ATP luminescence, 48 h; 420,000 compounds, 15% hits; note: potency is the fitted concentration of half-maximal effect; nearly all actives have a fitted effect of over 55% in size
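DT40 Tdp1-/-;hTDP1 cells, no CPT (DMSO vehicle only), 400 cells/well; compounds pin-transferred; ≥48 hr, 37 °C; CellTiter-Glo 30 min RT dark, luminescence read.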
HT1080NT lethal: kills 2HG-producing HT-1080-NT fibrosarcoma cells. Potency, µM (series often up to 46.1 µM), inactives show top-dose activity, negative = less viability, usual class: cytotoxic. AID 686970. HT-1080-NT fibrosarcoma viability, CellTiter-Glo ATP luminescence, 48 h. 360,000 compounds, 1.6% hits;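 note: NT is the 2HG producing partner of a matched IDH1 knockdown line; potency is the fitted concentration of half-maximal effect; 0% = DMSO-treated cells and -100% = media-only wells without cells; nearly all actives have a fitted effect of over 55% in size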
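Toxicity toward the 2HG-producing NT line was scored as %Activity, normalised to DMSO and no-cell wells, from CellTiter-Glo luminescence after 48 hours' treatment.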
IL-1B inflam inh: inflammasome signaling inhibition, IL-1 beta readout | THP-1 LPS/ATP IL-1B secretion, AlphaLISA, 16 h; hits give low values | activity change, % at 57.5 µM | 360,000 compounds, 4.7% hits; in the data active = activity change below about -50%; inconclusive = mostly about -30% to -49%
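Secreted IL-1B measured by AlphaLISA bead assay after 16 h compound exposure of THP-1 cells; compounds (final up to 57.5 uM) added 1 h before LPS (250 ng/mL) and ATP (1.25 mM) stimulation; lower signal means less secretion.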
HT1080 IDH1KD tx: toxicity to HT-1080 IDH1 knockdown cells (counter line); HT-1080 IDH1 knockdown viability, ATP luminescence, 48 h; Potency, µM (series often up to 46.1 µM), inactives show top-dose activity, negative = toxicity, usual class: cytotoxic; 360,000 compounds, 2% hits; AID 686971;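 note: potency is the fitted concentration of half-maximal effect; 0% = DMSO wells and -100% = cell-free medium wells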
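CellTiter-Glo luminescence after 48 h compound exposure at 37 degrees C of IDH1-knockdown HT-1080 cells in 5% FBS RPMI. %Activity scaled between DMSO wells and cell-free media wells, with curves fitted and assigned curve classes.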
DT40 TDP1 CPT: DT40-hTDP1 cell growth loss with CPT | chicken DT40 Tdp1-/-;hTDP1 cells + 20 nM CPT, ATP luminescence, 48 h | AID 686979 | 420,000 compounds, 12% hits | Potency, µM (doses to about 46.2 µM), for inactives: at the highest dose activity change, negative = growth inhibition, usual class: inhibitors; note: potency is the fitted concentration of half-maximal effect; nearly all actives have a fitted effect of over 55% in size
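Chicken DT40 Tdp1-/- cells stably complemented with human TDP1 were seeded at 400 cells/well in medium containing 20 nM camptothecin, exposed to pin-transferred compounds, and grown at 37 °C for at least 48 hr. Viability was read as ATP luminescence.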
12-LOX inh: blocks human arachidonate 12S-lipoxygenase | P18054 | Potency, µM (titrated, usually from 108 µM), for inactives: top-dose activity change, negative = inhibition, actives largely listed as inhibitors | 580,000 compounds, 1.1% hits | AID 1671190 | purified 12hLO, xylenol orange hydroperoxide absorbance; note: potency is the fitted concentration of half-maximal effect
Target sequence (P18054 whole entry, looked up): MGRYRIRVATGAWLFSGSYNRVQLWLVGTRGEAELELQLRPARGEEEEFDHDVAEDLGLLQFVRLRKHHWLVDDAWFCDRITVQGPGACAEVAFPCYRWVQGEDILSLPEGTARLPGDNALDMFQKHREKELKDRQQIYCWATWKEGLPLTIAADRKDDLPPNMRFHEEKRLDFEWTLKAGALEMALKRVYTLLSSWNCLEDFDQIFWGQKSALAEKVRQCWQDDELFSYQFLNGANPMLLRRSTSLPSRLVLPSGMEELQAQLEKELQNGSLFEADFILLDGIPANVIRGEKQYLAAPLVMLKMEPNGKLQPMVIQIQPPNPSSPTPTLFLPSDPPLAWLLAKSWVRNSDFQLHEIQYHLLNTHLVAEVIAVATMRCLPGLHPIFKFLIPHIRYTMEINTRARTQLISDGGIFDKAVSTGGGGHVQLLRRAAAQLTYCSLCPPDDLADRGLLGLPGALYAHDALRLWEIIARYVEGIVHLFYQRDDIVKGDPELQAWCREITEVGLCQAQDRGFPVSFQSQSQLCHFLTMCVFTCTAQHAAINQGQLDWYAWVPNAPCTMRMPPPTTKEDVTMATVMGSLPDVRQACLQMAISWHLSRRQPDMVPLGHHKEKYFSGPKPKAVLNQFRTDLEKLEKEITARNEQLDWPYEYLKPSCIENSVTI
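Purified human 12hLO (150 nM final) in 25 mM Hepes, 0.01% Triton X-100, pH 7.0 was preincubated 15 min at room temperature with compound. Then 40 uM arachidonic acid was added, 30 min. Hydroperoxide was read by Fe-XO absorbance ratio 573/405 nm.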
* marks the source's active call; other numbers are inactive results; ? = inconclusive; nt = no result given; [ ] = another dose, or the depositor's remark. Unless noted, calls come from the whole dose curve; as a rule, active = well fitted curve in the direction sought with a large enough effect; inconclusive = small, poorly fitted or top-dose-only effect, or another doubt; inactive = no such curve, though single readings can be large; an effect the other way counts as inactive or inconclusive. Unless noted, % is set by controls: 0 for no effect and ±100 for the full control effect.

SMILES	DT40 TDP1 no CPT	HT1080NT lethal	IL-1B inflam inh	HT1080 IDH1KD tx	DT40 TDP1 CPT	12-LOX inh
CCCCCCN1C[C@H](n2cc(C3CC3)nn2)[C@@H](O)C[C@@H]1c1ccc(OC)cc1	20.6µM*	-1.4%	3.4	1.9%	?	?
COc1ccc2c(Cl)c(C(=O)N/N=C/c3ccc4c(c3)OCO4)sc2c1	?	23.9%	-1.1	8.1%	?	9.7%
Nc1c(Cl)cc(C2=NCCn3nc4cc(C(F)(F)F)ccc4c32)cc1Cl	20.6µM*	-17.4%	?	-18.1%	20.6µM*	-28.0%
O=C(COC(=O)c1cc(S(=O)(=O)N2CCCCC2)ccc1N1CCOCC1)NCCc1ccc(F)cc1	10.3µM*	-2.4%	-3.9	2.2%	-22.3%	-0.6%
Cc1nc2c(c(-c3ccc(Cl)cc3)n1)CCN(C(=O)Cc1ccccn1)CC2	nt	nt	nt	nt	nt	6.8%
COCCN1CCn2c(nc3cc(NC(C)=O)ccc32)C1	7.9%	14.0%	14.9	16.0%	10.4%	-3.8%
CC(C)C[C@H]1CNC(=S)N1C[C@H]1CCCN1C[C@H](Cc1ccc(O)cc1)N1C[C@H](Cc2ccccc2)N(CC2CCCCC2)C1=S	18.4µM*	-18.5%	-16.1	-4.3%	?	0.0%
CC(C)C(=O)Nc1cccc(C(=O)NCc2ccc3c(c2)OCO3)c1	-17.7%	-1.7%	7.2	-12.9%	-7.8%	8.9%
CCOC(=O)CNS(=O)(=O)c1cc(-c2nn(C)c(=O)c3ccccc23)ccc1C	?	2.1%	-92.3*	-0.2%	?	?
Cc1nc(-c2ccccc2)sc1C(C)N (stereo not drawn)	nt	nt	nt	nt	nt	-9.4%
CCCn1cc(S(=O)(=O)c2ccccc2)c(=O)c2cc(F)c(N3CCCCCC3)cc21	18.4µM*	nt	nt	nt	25.9µM*	-8.1%
Cc1cnc(-c2ccncc2)n1C1CCN(C(=O)Cc2ccccc2)CC1	nt	nt	nt	nt	nt	28.0%
NC(=O)c1cc(S(=O)(=O)NCC2CCN(Cc3ccc(F)cc3)CC2)cs1	nt	nt	nt	nt	nt	-4.1%
c1ccc2c(c1)ncn2Cc1nnc2sc(-c3ccc4c(c3)OCO4)nn12	14.6µM*	-8.3%	34.5	-14.6%	?	-17.6%
O=C(c1cccnc1)N1CC(Oc2ccc(-c3noc(-c4ccccc4)n3)cc2)C1	nt	nt	nt	nt	nt	35.6%
O=C1CC(N2CCSCC2)C(=O)N1c1cccc(Cl)c1 (stereo not drawn)	20.9%	-3.3%	11.1	-4.9%	-2.3%	-14.1%
CC(=O)Nc1ccc(NC(=O)C(C)OC(=O)c2ccccc2-n2cnnn2)cc1 (stereo not drawn)	nt	nt	nt	nt	nt	3.9%
Cn1c(-c2cccc(OCc3ccccc3)c2)nc2c1c(=O)[nH]c(=O)n2Cc1ccccc1	16.4µM*	11.2%	8.9	10.9%	20.6µM*	32.7%
O=C(Nc1ccc(Br)cc1)c1ccc(F)c(S(=O)(=O)N2CCN(c3ccccn3)CC2)c1	7.31µM*	-5.4%	25.7	0.8%	?	2.8%
CCNc1nnc(-c2ccccc2OC)s1	2.8%	2.0%	-0.1	17.6%	-17.8%	351.8%
Cc1ccc(S(=O)(=O)c2nc(-c3ccccc3Cl)oc2N2CCN(C)CC2)cc1	23.1µM*	-3.1%	-66.5*	1.9%	?	-28.5%
COc1cccc(C2CC(=O)Nc3cc4c(cc32)CCC4)c1 (stereo not drawn)	2.59µM*	23.1µM*	62.9	25.9µM*	4.11µM*	0.0%
Cc1ccc(-n2cccc2)cc1N	nt	nt	nt	nt	nt	-37.5%
CCCCCC(=O)Nc1nc2ccccc2[nH]1	8.2µM*	?	12.8	?	9.2µM*	0.0%
CC(=O)Nc1ccc(Nc2nnc(-c3ccc(C)c(S(=O)(=O)NCC4CCCO4)c3)c3ccccc23)cc1 (stereo not drawn)	3.2%	-3.9%	-9.6	-2.1%	-2.6%	17.6%
SMILES	DT40 TDP1 no CPT	HT1080NT lethal	IL-1B inflam inh	HT1080 IDH1KD tx	DT40 TDP1 CPT	12-LOX inh
Cc1ccc2c(c1)c1c(n2CC(O)Cn2c(C)nc3ccccc32)CCCC1 (stereo not drawn)	?	?	-10.6	?	23.1µM*	?
COc1cc(NC(=S)NCc2cccnc2)cc(OC)c1OC	0.2%	15.7%	15.7	11.4%	-2.7%	-1.4%
Cc1nc(NC(C)c2ccccc2)c2oc3ccccc3c2n1 (stereo not drawn)	10.3µM*	-15.5%	-6.1	?	20.6µM*	-22.8%
COc1ccc(Cl)cc1Nc1nc(-c2sc(NC(=O)c3ccco3)nc2C)cs1	?	4.2%	-8.2	-16.6%	?	?
C[C@@H](CN1C2=NC[C@H](C)N2C[C@H]1Cc1ccc(O)cc1)NC(=O)CCC1CCCCC1	13µM*	1.1%	-17.2	-12.7%	11.6µM*	-4.7%
O=C(NC(=S)Nc1cccc(Cl)c1N1CCCCC1)c1ccco1	?	11.2µM*	17.5	?	?	?
Cc1c(NC(=O)/C=C/c2cn(-c3ccccc3)nc2-c2ccc(F)cc2)c(=O)n(-c2ccccc2)n1C	?	-6.3%	-6.7	-0.4%	14.6µM*	-3.5%
CCOC(=O)c1cc2c(ccn2C)n1CC(=O)N1CCC(Cc2ccccc2)CC1	17.8µM*	0.0%	-74.4*	-13.1%	23.1µM*	?
CC(C)c1ccc2c(c1)[C@H]1OCC[C@H]1[C@@H](c1cccs1)N2	10.3µM*	2.91µM*	-1.9	3.26µM*	16.4µM*	3.9%
CC(NC(=O)C1CCN(C(=O)c2ccc(-n3ccc4ccccc43)s2)CC1)c1ccccc1 (stereo not drawn)	18.4µM*	nt	nt	nt	?	-7.0%
COc1cccc(C(=O)NCC2(c3ccccc3)CCCC2)c1OC	9.2µM*	0.3%	18.0	-16.7%	18.4µM*	0.1%
